Source: PubChem BioAssay (NCATS)
Values joined by “and” are separate entries in the source; they are usually repeats but may differ in a detail not shown here. Equal entries are not always repeated. A number with no mark means an inactive call. The call rests on the fitted dose curve; in most records, active means well fitted activation curve with a large enough effect; inconclusive means small, poorly fitted or top-dose-only effect, or effect the other way; inactive means flat fitted curve, though single readings scatter.

assay: Cellular Toxicity (caspase-3) Renal Proximal Tubule (AID 667); settings: renal proximal tubule cells, at 91.7 µM (top of the series);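 further: cells exposed to compound for 16 hours at 37 °C before detection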
Description: NIH Chemical Genomics Center [NCGC]
NIH Molecular Libraries Screening Centers Network [MLSCN]
National Institutes of Environmental Health Sciences [NIEHS]
National Toxicology Program [NTP]
We have developed a 1536-well cell-based assay for quantitative high throughput screening (qHTS) against a number of cell lines to determine in vitro caspase 3/7 activity of small molecules. This particular assay uses the primary kidney proximal tubule cells freshly isolated from rat.
NCGC Assay Protocol Summary:
The Caspase-Glo 3/7 assay (Promega) is a homogeneous method to measure caspase-3 and caspase-7 activities in cultured cells. The quantitation of caspase 3/7 activity is based on the cleavage of a peptide-aminoluciferin substrate. After caspase cleaves the substrate the free aminoluciferin is liberated and serves as the substrate of luciferase, which generates the light. The luminescent signal is proportional to the amount of caspase 3/7 activity present.
Using the Caspase-Glo 3/7 assay, the amount of caspase 3/7 activity was measured in the rat kidney proximal tubule cells with complete culture medium following compound treatment for 16 hours. The assay was performed in opaque white 1536-well plates. In the screen, staurosporine and doxorubicin were used as positive controls. Library compounds were measured for their ability to cause the activation of caspase 3/7 in the cell line, as reflected by an increase in luminescence signal, in a concentration-dependent manner. Data were normalized to the controls for basal activity (DMSO only) and 100% stimulation (10 uM staurosporine). AC50 values were determined from concentration-response data modeled with the standard Hill equation.
qHTS protocol for caspase 3/7 assay in rat kidney proximal tubule cells
[Step] [Parameter] [Value] [Description]
1. Reagent; 5 uL; 1000 rat kidney proximal tubule cells/well
2. Time; 5 hr; 37 °C incubation
4. Controls; 23 nL; doxorubicin 7 pM to 100 uM & staurosporine 1.4 pM to 20 uM
5. Time; 16 hr; 37 °C incubation
6. Reagent; 5 uL; Caspase-Glo 3/7 reagent
7. Time; 1 hr; Room Temperature
8. Detection; Luminescence; Viewlux plate reader
Keywords: caspase 3/7, apoptosis, rat kidney proximal tubule cells, luminescence, NTPHTS, NTPHTS_NCGC, NIEHS, EPA, DSSTox, MLSMR, MLSCN, NIH Roadmap, qHTS, NCGC

Compound	caspase-3 activation
Cc1ccccc1N	-5.94%

same assay, conditions: renal proximal tubule cells, at 91.7 µM (top of the series), primary cells freshly taken from rat, solvent-only wells 0%, staurosporine 100%

Compound	caspase-3 activation
Cc1ccccc1N	22.1%

same assay, conditions: renal proximal tubule cells; at 91.7 µM (top of the series), primary cells freshly taken from rat, solvent-only wells 0%, staurosporine 100% unless noted

Compound	caspase-3 activation
C=CC(=C)C	-6.39%
COC1=CC(=O)O[C@@H](/C=C/c2ccc3c(c2)OCO3)C1	-22.8%
ClC(Cl)=C(Cl)Cl	1.99% and -8.12%
Nc1ccccc1Cl	2.73%
c1nc[nH]n1	6.18%
Cc1ccc(O)c(C)c1	-3.58% [at 91.7 µM]
Cc1ccc([N+](=O)[O-])cc1C	-2.52%
OCC(Br)CBr (stereo not given)	0.653%
O=C(Cl)C(Cl)(Cl)Cl	-1.87%
Cc1cccc([N+](=O)[O-])c1	5.52%
CCNc1nc(Cl)nc(NC(C)C)n1	-3.87% [at 91.7 µM]
CCSC(=O)Cl	8.48%
Cc1cccc(C#N)c1	10.9%
C=CCOC(C)=O	-7.63%
OCC1CO1 (stereo not given)	0.454%
C[C@]12CC[C@H]3[C@@H](CCC4=CC(=O)CC[C@@]43C)[C@@H]1CC[C@@H]2O	-4.12% [at 91.7 µM]
Clc1cc(Cl)c(-c2cc(Cl)c(Cl)cc2Cl)cc1Cl	-3.51% [at 91.7 µM]
NC(=S)Nc1ccccc1	12.5% [at 91.7 µM] and -6.92% [at 91.7 µM]
CNC(=O)O/N=C/C(C)(C)SC	-0.514% [at 91.7 µM]

Compound	caspase-3 activation
c1ccc(OP(Oc2ccccc2)Oc2ccccc2)cc1	1.22%
c1ccc(N=Nc2ccccc2)cc1	1.95%
CCOP(=S)(OCC)SCSC(C)(C)C	-0.898%
O=NN(c1ccccc1)c1ccccc1	1.42%
ClC1=C(Cl)C2(Cl)C3C4CC(C5OC45)C3C1(Cl)C2(Cl)Cl (stereo not given)	-4.43% [at 91.7 µM]
COC1=CC(=O)OC(CCc2ccccc2)C1 (stereo not given)	1.48%
ClC1=C(Cl)C2(Cl)C3C(Cl)C=CC3C1(Cl)C2(Cl)Cl (stereo not given)	2.29%
Oc1ccc(Cl)cc1Cl	-2.5%
O=[N+]([O-])c1ccc(Cl)c(Cl)c1	4.74% [at 91.7 µM]
C=CC(N)=O	6.41% and -1%
Brc1ccc(Oc2cc(Br)c(Br)cc2Br)c(Br)c1	12.3% [at 91.7 µM] and -6.38% [at 91.7 µM]
Nc1ccc(Br)cc1	-0.502%
C=CC(C)=O	-2.96%
Clc1nc(Cl)nc(Cl)n1	1.34%
[O-][Br+2]([O-])O	-18.8% and -17.4%
CC(C)(C)OOC(C)(C)C	11.1%
CC(Cl)Cl	-1.5%
ClC(Cl)=C(Cl)C(Cl)=C(Cl)Cl	5.5%
CCN(CC)c1ccccc1	2.98%
